Assay results as given in PubChem BioAssay (NCATS).
Several values for one entry are separate records, joined by “and”; a condition that tells them apart may be missing. Equal entries are not always repeated. Records with an inconclusive call do not appear. Activity calls are given as the source filed them. Unless noted, calls come from the whole dose curve; as a rule, active = well fitted curve in the direction sought with a large enough effect in the repeat runs; inconclusive = weak or mixed curves; inactive = no such curve, though single readings can be large; an effect the other way counts as inactive or inconclusive.

How the values were obtained:
[1] = qHTS assay for small molecule agonists of the antioxidant response element (ARE) signaling pathway measured by Nrf2-dependant transcriptional activity (AID 720636); details: ARE-luc HepG2, Nrf2 luciferase reporter, 16 h; series mostly up to 92.4 µM; note: potency is the fitted concentration of half-maximal effect
Method in brief: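 First, ARE-luc HepG2 cells attached for 6 hr at 37 C in 1% dialyzed FBS medium. Next, compound or DMSO was added and incubated 16 hr. Finally, ONE-Glo reagent was added and luminescence measured after 30 min.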

[2] = qHTS assay for small molecule antagonists of the retinoid-related orphan receptor gamma (ROR-gamma) signaling pathway - cell viability counter screen (AID 720652); details: RORgamma reporter cell line viability counter screen; series mostly up to 92.2 µM;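 note: compound exposure lasted 16 hr before ATP read; % is set by controls: 0 for no effect and ±100 for the full control effect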
Method in brief: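 Luminescence from CellTiter-Glo after 30 min at room temperature reported cellular ATP as the cytotoxicity measure. Cells were the CHO reporter line with doxycycline-induced ROR-gamma expression, exposed to compound for 16 hr at 37 C.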

[3] = qHTS assay for small molecule agonists of the antioxidant response element (ARE) signaling pathway measured by Nrf2-dependant transcriptional activity - cell viability counter screen (AID 720653); details: ARE-bla HepG2 viability, CellTiter-Glo ATP luminescence, 16 h; hits give low values; note: % is set by controls: 0 for no effect and ±100 for the full control effect
Method in brief: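 ARE-bla HepG2 cells treated with compounds for 16 h at 37C; this counter screen measures viability as intracellular ATP by CellTiter-Glo luminescence after 30 min at room temperature.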

[4] = qHTS Assay for Identifying Gametocytocidal Compounds (AID 743244; active = well fitted curve in the direction sought with a large enough effect; an effect the other way counts as inactive or inconclusive;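 note: % is set by controls: 0 for no effect and ±100 for the full control effect; actives lower the fluorescent signal which means gametocytes are killed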); details: P. falciparum 3D7 stage III-V gametocytes, alamarBlue, 72 h; max response: hits give low values
Method in brief: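 Stage III-V P. falciparum 3D7 gametocytes, 20,000 per well, were exposed to compounds for 72 h at 37C, 5% CO2. AlamarBlue was then added for 24 h and viability was read as fluorescence at Ex 525/Em 598 nm.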

[5] = qHTS assay for cell viability of the p53RE-bla HCT-116 cell line (AID 743292; active = well fitted curve in the direction sought with a large enough effect; an effect the other way counts as inactive or inconclusive; note: % is set by controls: 0 for no effect and ±100 for the full control effect; nearly all actives have a fitted effect of over 55% in size); details: p53RE-bla HCT-116 viability, ATP luminescence, 16 h; series mostly up to 95 µM
Method in brief: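 Quantitative high-throughput format: compounds in DMSO were pinned onto p53RE-bla HCT-116 cells (4,000/well) and incubated 16 h at 37 C. Total intracellular ATP, read by CellTiter-Glo luminescence, reflects viable cell number.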

[6] = qHTS assay for cell viability of HEK293 cells (AID 743288; active = well fitted curve in the direction sought with a large enough effect; an effect the other way counts as inactive or inconclusive; note: % is set by controls: 0 for no effect and ±100 for the full control effect; nearly all actives have a fitted effect of over 50% in size); details: ATP luminescence (CellTiter-Glo), 18 h; max response: hits give low values
Method in brief: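 Parental HEK293 cells were seeded at 2,000 cells/well, rested at least 5 h at 37 C, then exposed to compounds in DMSO for 18 h at 37 C. Viability was read as ATP-dependent luciferase luminescence after 30 min at room temperature.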

COC(=O)c1ccccc1O
inactive: Potency [1] | outcome [2] | max response [3] 1.24% and 5.57% | max response [4] 3.79% | outcome [5]

Cc1ncc[nH]1
inactive: Potency [1] | outcome [2] | max response [3] 2.15% | max response [4] 20% | outcome [5]

CCCCO
inactive: Potency [1] | outcome [2] | max response [3] -5.18% and -2.26% | max response [4] 4.7% | outcome [5]

Cc1ccc(S(=O)(=O)NCl)cc1
inactive: Potency [1] | max response [3] -0.456% | max response [4] 4.72% | max response [6] -7.16% | outcome [5]

Oc1cccc(O)c1O
inactive: Potency [1] | outcome [2] | max response [3] -24.8% | max response [4] -2.15% | outcome [5]

O=c1n(CC2CO2)c(=O)n(CC2CO2)c(=O)n1CC1CO1 (stereo unspecified)
inactive: outcome [2] | max response [3] -19.7% and -11.1% | max response [4] 6.57% | outcome [5]
active: Potency [1] 59.6 µM and 61.1 µM

CO/N=C(/C(=O)N[C@@H]1C(=O)N2C(C(=O)O)=C(COC(N)=O)CS[C@H]12)c1ccco1
inactive: Potency [1] | outcome [2] | max response [3] 4.41% | max response [4] -11% and 13.4% | max response [6] 2.57% | outcome [5]

NCCO/C=C/[C@H](N)C(=O)O
inactive: Potency [1] | max response [3] 6.58% | max response [4] -0.535% | outcome [5]

Nc1ncnc2c1ncn2[C@H]1CC[C@@H](CO)O1
inactive: Potency [1] | outcome [2] | max response [3] -18.5% and 2.96% | max response [4] -3.96% | outcome [5]

CO
inactive: Potency [1] | outcome [2] | max response [3] -2.74% | max response [4] 16% | max response [6] 1.36% | outcome [5]
